# From PubChem BioAssay (EPA / NIEHS)
# Where “and” joins values, the source holds several entries; their conditions need not be identical. Equal entries are not always repeated. Where a structure was tested more than once in an assay, its records may differ in their call. Calls of active or inactive are those of the source. Rule for the calls: active = hit-call score of the fitted dose curve at least 0.9, where 1 is the maximum; inactive = score below 0.9.
# Assay: ATG_TCF_b_cat_CIS: Attagene CIS-FACTORIAL HepG2 Assay for human T-Cell-Factor with beta-catenin (TCF/b-cat) (AID 2282965)
# Conditions: HepG2 TCF/beta-catenin cis-reporter transcription, actives raise or lower the signal
# Experimental: ATG_CIS is a cell-based, multiplexed-readout assay that uses HepG2, a human liver cell line, with measurements taken at 24 hours after chemical dosing in a 24-well plate.ATG_TCF_b_cat_CIS is one of 52 assay component(s) measured or calculated from the ATG_CIS assay. It is designed to make measurements of mRNA induction, a form of inducible reporter, as detected with fluorescence intensity signals by Reverse transcription polymerase chain reaction (RT-PCR) and Capillary electrophoresis technology.Data from the assay component ATG_TCF_b_cat_CIS was analyzed into 1 assay endpoint. This assay endpoint, ATG_TCF_b_cat_CIS, was analyzed with bidirectional fitting relative to DMSO as the negative control and baseline of activity. Using a type of inducible reporter, measures of mRNA for gain or loss-of-signal activity can be used to understand the reporter gene at the transcription factor-level as they relate to the gene TCF7 and TCF7L2 and LEF1 and TCF7L1. Furthermore, this assay endpoint can be referred to as a primary readout, because this assay has produced multiple assay endpoints where this one serves a reporter gene function. To generalize the intended target to other relatable targets, this assay endpoint is annotated to the dna binding intended target family, where the subfamily is HMG box protein.
# Human liver HepG2 cells are transiently transfected with multiple reporter transcription units (MRTUs) in 6-well plates using FuGene 6 reagent (Roche; 3 ml FuGene/1 mg DNA). The MRTU constructs are regulated by a cis-regulating element (promoter). […] A major difference between the CIS and TRANS system is that in CIS activities of endogenous TFs are measured, whereas the TRANS assay evaluates changes in activities of exogenous, chimeric NR-Gal4 proteins. […] At the end of 24 hour incubation, total RNA was isolated using TriZol reagent (Invitrogen). The isolated RNA is then reverse-transcribed using oligo(dT) primer and Mo-MLV reverse transcriptase (Invitrogen) with DNAse I (Ambion) treatment for 30 min. The one-tenth of the produced cDNA was amplified by PCR using Taq DNA polymerase (Invitrogen) and two reporter sequence-specific primers. The PCR products were fluorescently labeled by primer extension with 6-arboxyfluorescein (6-FAM) 5'-labeled reporter sequence-specific primer (2 min at 95 C, 20 s at 68 C and 10 min at 72 C) and these products were digested with 5U of HpaI (New England Biolabs) for 2h at 37 C. The fragments were purified using Qiaquick PCR columns (Qiagen), analyzed on an ABI 3130xL genetic analyzer (Applied Biosystems) with peak positions identified by using a set of X-rhodamine (ROX)-labeled MapMarker1000 molecular weight standards (BioVentures). The raw capillary electrophoresis data was processed using Attagraph software (Attagene).
Structure (SMILES),AC50,outcome
Cc1occc1C(=O)Nc1ccc(C(=O)N2CCC(F)(F)/C(=C\C(=O)N3CCC(N4CCCCC4)CC3)c3ccccc32)cc1,26.5 µM (active),–
O=C(O)c1ccccc1-n1cc(C(=O)O)c(=O)c2cc(Nc3c(F)cc(F)cc3Cl)c(Cl)cc21,–,inactive
O=c1c(-c2ccc(O)cc2)coc2cc(O)cc(O)c12,–,inactive
CN(C[C@@H](CC[N+]12CCC(C3CCCCC3)(CC1)CC2)c1ccc(Cl)c(Cl)c1)C(=O)c1cc(C(F)(F)F)cc(C(F)(F)F)c1,–,inactive
CCCCCCCCCCCCO,–,inactive
Oc1ccccc1,–,inactive
Cc1oc2c(NC(=O)c3c(Cl)cccc3Cl)cccc2c1C(C)(C)O,25.4 µM (active),–
CCCCCCCCCCCO,–,inactive
CC/C(=C(/CC)c1ccc(O)cc1)c1ccc(O)cc1,11.1 µM (active) and 16.2 µM (active) and 5.89 µM (active),inactive
NCc1cccc(C2CCN(C(=O)c3ccc(C#Cc4ccccc4F)o3)CC2)c1,17 µM (active),–
CCO[Si](CCCNC(N)=O)(OCC)OCC,–,inactive
NC(=O)c1nc(-c2cccc(-c3cc(F)ccc3OCC(F)(F)C(F)(F)F)c2)n[nH]1,33 µM (active),–
O=C(O)Cc1cc(I)c(Oc2ccc(O)c(I)c2)c(I)c1,51.2 µM (active),inactive
Cc1cc(F)ccc1-c1cc(N2CC[C@@H](O)[C@H]2CO)ncc1N(C)C(=O)C(C)(C)c1cc(C(F)(F)F)cc(C(F)(F)F)c1,–,inactive
CCCCOC(=O)c1ccc(O)cc1,100 µM (active),inactive
COc1ccc2cc(S(=O)(=O)N[C@H](CC(=O)N[C@H](Cc3ccc(CN4[C@H](C)CCC[C@@H]4C)cc3)C(=O)N(C)C(C)C)c3ccc4c(c3)OCO4)ccc2c1,11.2 µM (active),–
c1ccc2n[nH]nc2c1,–,inactive
O=C1CCC(C2CCCCC2)CC1,–,inactive

Structure (SMILES),AC50,outcome
CC(C)(C)c1csc(-c2cc3cc(OCc4ccccc4CC(=O)O)ccc3o2)n1,–,inactive
CCCCCc1ccc(N)cc1,8.92 µM (active) and 6.2 µM (active) and 19.5 µM (active),inactive
c1ccc2ccccc2c1,–,inactive
CCCCCCCCOc1ccc(C(=O)c2ccccc2)c(O)c1,–,inactive
CCCCCCCCCC(=O)O,–,inactive
O=C(Nc1ccc(Cl)cc1)Nc1ccc(Cl)c(Cl)c1,–,inactive
CCCCCCCCOC(=O)c1cc(O)c(O)c(O)c1,–,inactive
Oc1ccc2ccccc2c1,77.3 µM (active) and 100 µM (active),–
CC(C)(O)c1ccc(CNC(=O)c2cccnc2Oc2ccc3nonc3c2)cc1,–,inactive
CCCCCCCCN(C)CCCCCCCC,–,inactive
C[C@]12CC[C@@H]3c4ccc(O)cc4CC[C@H]3[C@@H]1CCC2=O,–,inactive
COc1cc(C(=O)NC2CCN(C)CC2)ccc1Nc1ncc2c(n1)N(C1CCCC1)CC(F)(F)C(=O)N2C,4.26 µM (active),–
CCCC(=O)OCCC(C)C,–,inactive
CC1=CC(=O)/C(=C(/C)O)C(=O)O1,–,inactive
CC(=O)N1CCN(c2ccc(OC[C@H]3CO[C@](Cn4ccnc4)(c4ccc(Cl)cc4Cl)O3)cc2)CC1,5.19 µM (active),–
c1ccc(C[n+]2cccc3ccccc32)cc1,–,inactive
O=c1[nH]sc2ccccc12,44.4 µM (active),–
O=CCCCC=O,71.9 µM (active) and 100 µM (active),–
